PubChem BioAssay (EPA / NIEHS)
The source made the active and inactive calls. How the source made its calls: active means hit-call score of the fitted dose curve at least 0.9, where 1 is the maximum; inactive means score below 0.9.

Read-out: urokinase plasminogen activator (uPA), PLAU (gene 5328)
Experiment: BSK_BE3C_uPA: BioMAP Diversity Plus: BE3C Assay for urokinase plasminogen activator (uPA) Biomarker Activity (AID 2283038);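 on outcome: uPA protein level quantified by ELISA in cell cultures; uPA read one day after compound addition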
Conditions: primary human bronchial epithelial cells; actives raise or lower the signal
Procedure, shortened: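 ELISA read-out of uPA in human lung primary bronchial epithelial cultures, 24 h post-dosing. Gain or loss of signal fitted bidirectionally relative to DMSO baseline; cytotoxicity checked in parallel cultures via SRB total protein stain.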

**Q.** With `O=C1O[C@H]([C@H](O)CO)C(O)=C1O` as the compound, how does the outcome read?
**A.** Its outcome is “inactive”.

**Q.** `O=C(O)CC(O)(CC(=O)O)C(=O)O` was tested. Which outcome did it give?
**A.** Its outcome is “inactive”.

**Q.** Which AC50 does the source give for `CCCCCCCCCCCCCCOS(=O)(=O)O` here?
**A.** Its AC50 is 28.6 µM (active).

**Q.** For `CN(C)CCCN(C)CCCN(C)C`, which outcome is on record?
**A.** The outcome was “inactive”.

**Q.** Which outcome does the source give for `Cn1cnc2c1c(=O)[nH]c(=O)n2C` here?
**A.** Its outcome is “inactive”.

**Q.** Which outcome does the source give for `CC(=O)O` here?
**A.** The outcome was “inactive”.

**Q.** For `OCC(CO)n1cnc(-c2ccc(F)cc2)c1-c1ccnc(Oc2ccccc2)n1`, which AC50 is on record?
**A.** The AC50 was 3.97 µM (active).

**Q.** `CCCCc1nc2cccnc2n1Cc1ccc(-c2ccccc2-c2nnn[nH]2)cc1` was tested. Which outcome did it give?
**A.** Its outcome is “inactive”.

**Q.** For `Nc1nc(=S)c2[nH]cnc2[nH]1`, which outcome is on record?
**A.** Its outcome is “inactive”.

**Q.** `CCCC[C@H]1CN(CC2CCOCC2)C(=O)OC12CCN(C1(C)CCN(C(=O)c3c(C)ncnc3C)CC1)CC2` was tested. Which outcome did it give?
**A.** The outcome was “inactive”.

**Q.** `O=C(O)c1cccnc1` was tested. Which outcome did it give?
**A.** Its outcome is “inactive”.

**Q.** How did the outcome turn out when `O=[Si]=O` was run?
**A.** Its outcome is “inactive”.

**Q.** How did the outcome turn out when `COC(=O)CCC(=O)OC` was run?
**A.** Its outcome is “inactive”.

**Q.** With `O=Cc1ccccc1C=O` as the compound, how does the outcome read?
**A.** The outcome was “inactive”.

**Q.** Which outcome does the source give for `CC1=C(C)S(=O)(=O)CCS1(=O)=O` here?
**A.** Its outcome is “inactive”.

**Q.** `CCCCC(CC)COC(=O)CCCCCCCC(=O)OCC(CC)CCCC` (stereo not given) was tested. Which outcome did it give?
**A.** Its outcome is “inactive”.

Read-out: Urokinase-type plasminogen activator receptor (uPAR), PLAUR (gene 5329)
Experiment: BSK_BE3C_uPAR: BioMAP Diversity Plus: BE3C Assay for Urokinase-type plasminogen activator receptor (uPAR) Biomarker Activity (AID 2283039);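 on outcome: uPAR protein level measured by ELISA on the cells; cells exposed to compound for one day before measurement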
Conditions: primary human bronchial epithelial cells; actives raise or lower the signal
Procedure, shortened: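 ELISA readout of uPAR on human lung primary bronchial epithelial cells, 24 h post-dosing. Bidirectional curve fit relative to DMSO vehicle baseline; gain or loss of signal both scored.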

**Q.** With `O=C1O[C@H]([C@H](O)CO)C(O)=C1O` as the compound, how does the outcome read?
**A.** The outcome was “inactive”.

**Q.** Which outcome does the source give for `O=C(O)CC(O)(CC(=O)O)C(=O)O` here?
**A.** The outcome was “inactive”.

**Q.** For `CCCCCCCCCCCCCCOS(=O)(=O)O`, which AC50 is on record?
**A.** Its AC50 is 16.1 µM (active).

**Q.** For `CN(C)CCCN(C)CCCN(C)C`, which outcome is on record?
**A.** The outcome was “inactive”.

**Q.** `Cn1cnc2c1c(=O)[nH]c(=O)n2C` was tested. Which outcome did it give?
**A.** Its outcome is “inactive”.

**Q.** For `N[C@@H](Cc1c[nH]c2ccccc12)C(=O)O`, which outcome is on record?
**A.** Its outcome is “inactive”.

**Q.** How did the outcome turn out when `CO[C@@H]1COCC[C@@H]1N[C@@H]1CC[C@@](C(=O)N2CCc3ncc(C(F)(F)F)cc3C2)(C(C)C)C1` was run?
**A.** Its outcome is “inactive”.

**Q.** How did the outcome turn out when `CC(C)c1cccc(C(C)C)c1` was run?
**A.** The outcome was “inactive”.

**Q.** `CC(=O)O` was tested. Which outcome did it give?
**A.** The outcome was “inactive”.

**Q.** For `NC(=Nc1ccccc1)Nc1ccccc1`, which outcome is on record?
**A.** The outcome was “inactive”.

**Q.** With `CC(=O)S[C@H](C(=O)N[C@H]1Cc2ccccc2[C@H]2CCC[C@@H](C(=O)O)N2C1=O)C(C)C` as the compound, how does the outcome read?
**A.** Its outcome is “inactive”.

**Q.** With `OCC(CO)n1cnc(-c2ccc(F)cc2)c1-c1ccnc(Oc2ccccc2)n1` as the compound, how does the outcome read?
**A.** Its outcome is “inactive”.

**Q.** With `CCCCc1nc2cccnc2n1Cc1ccc(-c2ccccc2-c2nnn[nH]2)cc1` as the compound, how does the outcome read?
**A.** Its outcome is “inactive”.

**Q.** With `O=C1NC(=O)C(c2ccccc2)(c2ccccc2)N1` as the compound, how does the outcome read?
**A.** Its outcome is “inactive”.

**Q.** For `Nc1nc(=S)c2[nH]cnc2[nH]1`, which outcome is on record?
**A.** Its outcome is “inactive”.

**Q.** With `COC(=O)[C@H]1[C@H]2C[C@@H]3c4[nH]c5cc(OC)ccc5c4CCN3C[C@H]2C[C@@H](OC(=O)c2cc(OC)c(OC)c(OC)c2)[C@@H]1OC` as the compound, how does the outcome read?
**A.** Its outcome is “inactive”.

**Q.** With `CCCC[C@H]1CN(CC2CCOCC2)C(=O)OC12CCN(C1(C)CCN(C(=O)c3c(C)ncnc3C)CC1)CC2` as the compound, how does the outcome read?
**A.** Its outcome is “inactive”.

**Q.** For `O=C(O)c1cccnc1`, which outcome is on record?
**A.** Its outcome is “inactive”.

**Q.** `O=C(Oc1ccccc1)c1cccc(C(=O)Oc2ccccc2)c1` was tested. Which outcome did it give?
**A.** Its outcome is “inactive”.

**Q.** For `O=C1c2c(O)cccc2Cc2cccc(O)c21`, which outcome is on record?
**A.** The outcome was “inactive”.

**Q.** Which outcome does the source give for `COc1ccc(C(=O)Nc2nc3ccccc3c(NCc3ccccc3)c2C#N)cc1` here?
**A.** Its outcome is “inactive”.

**Q.** How did the outcome turn out when `O=[Si]=O` was run?
**A.** The outcome was “inactive”.

**Q.** Which outcome does the source give for `COC(=O)CCC(=O)OC` here?
**A.** Its outcome is “inactive”.

**Q.** For `O=Cc1ccccc1C=O`, which outcome is on record?
**A.** Its outcome is “inactive”.

**Q.** For `c1ccc2occc2c1`, which outcome is on record?
**A.** Its outcome is “inactive”.

**Q.** `CC(C)NCC(O)c1ccc(O)c(O)c1` (stereo not given) was tested. Which outcome did it give?
**A.** The outcome was “inactive”.

**Q.** For `C/C=C/C=C/C(=O)O`, which outcome is on record?
**A.** The outcome was “inactive”.

**Q.** With `CC1=C(C)S(=O)(=O)CCS1(=O)=O` as the compound, how does the outcome read?
**A.** The outcome was “inactive”.

**Q.** `CCCCC(CC)COC(=O)CCCCCCCC(=O)OCC(CC)CCCC` (stereo not given) was tested. Which outcome did it give?
**A.** The outcome was “inactive”.

**Q.** Which outcome does the source give for `O=C1OC(c2ccc(O)cc2)(c2ccc(O)cc2)c2ccccc21` here?
**A.** The outcome was “inactive”.

Read-out: Interleukin-6 (IL6), IL6 (gene 3569)
Experiment: BSK_CASM3C_IL6: BioMAP Diversity Plus: CASM3C Assay for Interleukin-6 (IL6) Biomarker Activity for (AID 2283040)
Conditions: primary human coronary artery smooth muscle cells; actives raise or lower the signal

**Q.** How did the outcome turn out when `O=C1O[C@H]([C@H](O)CO)C(O)=C1O` was run?
**A.** Its outcome is “inactive”.

**Q.** For `O=C(O)CC(O)(CC(=O)O)C(=O)O`, which outcome is on record?
**A.** The outcome was “inactive”.

**Q.** How did the outcome turn out when `CCCCCCCCCCCCCCOS(=O)(=O)O` was run?
**A.** The outcome was “inactive”.

**Q.** `CN(C)CCCN(C)CCCN(C)C` was tested. Which outcome did it give?
**A.** The outcome was “inactive”.

**Q.** How did the outcome turn out when `Cn1cnc2c1c(=O)[nH]c(=O)n2C` was run?
**A.** Its outcome is “inactive”.

**Q.** For `N[C@@H](Cc1c[nH]c2ccccc12)C(=O)O`, which outcome is on record?
**A.** Its outcome is “inactive”.

**Q.** Which outcome does the source give for `CO[C@@H]1COCC[C@@H]1N[C@@H]1CC[C@@](C(=O)N2CCc3ncc(C(F)(F)F)cc3C2)(C(C)C)C1` here?
**A.** The outcome was “inactive”.

**Q.** How did the outcome turn out when `CC(C)c1cccc(C(C)C)c1` was run?
**A.** Its outcome is “inactive”.

**Q.** With `CC(=O)O` as the compound, how does the outcome read?
**A.** Its outcome is “inactive”.

**Q.** `NC(=Nc1ccccc1)Nc1ccccc1` was tested. Which outcome did it give?
**A.** Its outcome is “inactive”.

**Q.** With `CC(=O)S[C@H](C(=O)N[C@H]1Cc2ccccc2[C@H]2CCC[C@@H](C(=O)O)N2C1=O)C(C)C` as the compound, how does the outcome read?
**A.** The outcome was “inactive”.

**Q.** `OCC(CO)n1cnc(-c2ccc(F)cc2)c1-c1ccnc(Oc2ccccc2)n1` was tested. Which AC50 did it give?
**A.** Its AC50 is 0.654 µM (active).

**Q.** `CCCCc1nc2cccnc2n1Cc1ccc(-c2ccccc2-c2nnn[nH]2)cc1` was tested. Which outcome did it give?
**A.** The outcome was “inactive”.

**Q.** With `O=C1NC(=O)C(c2ccccc2)(c2ccccc2)N1` as the compound, how does the outcome read?
**A.** The outcome was “inactive”.

**Q.** For `Nc1nc(=S)c2[nH]cnc2[nH]1`, which outcome is on record?
**A.** Its outcome is “inactive”.

**Q.** Which outcome does the source give for `COC(=O)[C@H]1[C@H]2C[C@@H]3c4[nH]c5cc(OC)ccc5c4CCN3C[C@H]2C[C@@H](OC(=O)c2cc(OC)c(OC)c(OC)c2)[C@@H]1OC` here?
**A.** Its outcome is “inactive”.

**Q.** For `CCCC[C@H]1CN(CC2CCOCC2)C(=O)OC12CCN(C1(C)CCN(C(=O)c3c(C)ncnc3C)CC1)CC2`, which outcome is on record?
**A.** Its outcome is “inactive”.

**Q.** `O=C(O)c1cccnc1` was tested. Which outcome did it give?
**A.** The outcome was “inactive”.

**Q.** With `O=C(Oc1ccccc1)c1cccc(C(=O)Oc2ccccc2)c1` as the compound, how does the outcome read?
**A.** Its outcome is “inactive”.

**Q.** How did the outcome turn out when `O=C1c2c(O)cccc2Cc2cccc(O)c21` was run?
**A.** The outcome was “inactive”.

**Q.** Which outcome does the source give for `COc1ccc(C(=O)Nc2nc3ccccc3c(NCc3ccccc3)c2C#N)cc1` here?
**A.** The outcome was “inactive”.

**Q.** How did the outcome turn out when `O=[Si]=O` was run?
**A.** Its outcome is “inactive”.

**Q.** `COC(=O)CCC(=O)OC` was tested. Which outcome did it give?
**A.** Its outcome is “inactive”.

**Q.** How did the outcome turn out when `c1ccc2occc2c1` was run?
**A.** The outcome was “inactive”.

**Q.** How did the outcome turn out when `CC(C)NCC(O)c1ccc(O)c(O)c1` (stereo not given) was run?
**A.** Its outcome is “inactive”.

**Q.** Which outcome does the source give for `C/C=C/C=C/C(=O)O` here?
**A.** Its outcome is “inactive”.

**Q.** With `CC1=C(C)S(=O)(=O)CCS1(=O)=O` as the compound, how does the outcome read?
**A.** The outcome was “inactive”.

**Q.** With `CCCCC(CC)COC(=O)CCCCCCCC(=O)OCC(CC)CCCC` (stereo not given) as the compound, how does the outcome read?
**A.** Its outcome is “inactive”.

**Q.** Which outcome does the source give for `O=C1OC(c2ccc(O)cc2)(c2ccc(O)cc2)c2ccccc21` here?
**A.** Its outcome is “inactive”.
